The values below come from PubChem BioAssay AID602143 (Vanderbilt Specialized Chemistry Center, 2011).

Activity calls are given as the source filed them. Cut-off read from the data, not from the text of the source: active = remaining activity below about 50%; inactive = the rest.

The assay deals with Phospholipase D2 (Homo sapiens) (UniProt O14939). The experiment in a line: cellular phospholipase D2 activity inhibition – cell-based, HEK293, single concentration (AID 602143).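 Note: tested at 200 nM.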 The following applies: HEK293 cellular PLD2 activity, percent of control; hits give low values.
Phospholipase D2 (Homo sapiens), sequence (O14939 whole entry, looked up): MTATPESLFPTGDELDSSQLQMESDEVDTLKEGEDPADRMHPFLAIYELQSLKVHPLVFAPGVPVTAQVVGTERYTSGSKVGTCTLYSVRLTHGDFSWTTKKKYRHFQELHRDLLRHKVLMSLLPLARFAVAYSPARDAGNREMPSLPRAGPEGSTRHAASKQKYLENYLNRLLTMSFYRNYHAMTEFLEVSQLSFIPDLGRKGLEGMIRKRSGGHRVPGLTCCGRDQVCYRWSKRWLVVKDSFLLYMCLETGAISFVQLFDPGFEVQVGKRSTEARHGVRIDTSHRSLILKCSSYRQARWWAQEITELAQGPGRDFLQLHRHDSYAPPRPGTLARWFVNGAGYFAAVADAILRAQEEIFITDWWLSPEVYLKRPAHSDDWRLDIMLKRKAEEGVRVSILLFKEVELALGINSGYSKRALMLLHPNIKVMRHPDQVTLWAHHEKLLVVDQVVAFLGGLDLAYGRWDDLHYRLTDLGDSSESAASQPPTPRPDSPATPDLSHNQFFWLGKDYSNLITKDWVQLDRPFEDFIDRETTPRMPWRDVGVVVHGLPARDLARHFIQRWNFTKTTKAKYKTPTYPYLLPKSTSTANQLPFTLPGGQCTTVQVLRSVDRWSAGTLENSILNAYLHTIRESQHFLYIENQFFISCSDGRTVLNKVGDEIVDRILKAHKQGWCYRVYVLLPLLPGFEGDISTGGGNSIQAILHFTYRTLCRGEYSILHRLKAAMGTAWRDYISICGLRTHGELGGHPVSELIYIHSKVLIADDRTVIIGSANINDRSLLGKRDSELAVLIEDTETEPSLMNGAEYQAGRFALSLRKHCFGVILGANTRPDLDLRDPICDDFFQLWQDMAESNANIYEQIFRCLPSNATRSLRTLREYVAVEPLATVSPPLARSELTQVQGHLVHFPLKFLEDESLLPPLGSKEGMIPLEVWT
Phospholipase D2 (Homo sapiens), sequence (O14939 whole entry, looked up): as above
For `O=C(NCCN1CCC(n2c(=O)[nH]c3ccccc32)CC1)c1cccc2ccc3ccccc3c12`, the remaining activity (as a rule, the signal under treatment as a percentage of the control signal) was 65.9% (inactive). For `Cc1ccc(C(=O)N[C@@H](C)CN2CCC(n3c(=O)[nH]c4ccc(F)cc43)CC2)cc1` the value was 64% (inactive).

Consider `Cn1c(C2CCN(CCN)CC2)nc2ccccc21` (tested in a mixture with another compound), for which the remaining activity was 117% (inactive).

`CCOC(=O)CNC(=O)NCCN1CCC(n2c(=O)[nH]c3ccccc32)CC1`: the remaining activity was 121% (inactive).

With `CC(C)[C@@H](CN1CCC(n2c(=O)[nH]c3ccccc32)CC1)NC(=O)[C@@H]1C[C@H]1c1ccccc1`, the remaining activity was 74% (inactive). As to `O=C(NCCN1CCC(c2nc3ccccc3[nH]2)CC1)c1ccc2ccccc2c1`, the remaining activity is 95.1% (inactive). For `O=C(NCCN1CCC(c2nc3ccccc3[nH]2)CC1)c1cnc2ccccc2c1` the value was 80.6% (inactive); for `C[C@@H](CN1CCC2(CNCc3ccccc32)C1)NC(=O)c1ccc2ccccc2c1` (stereo not given in full), 91% (inactive). The result for `O=C(NCCN1CCC(n2c(=O)[nH]c3ccccc32)CC1)NCc1cccc(F)c1` reads 101% (inactive); that for `O=C(NCCN1CCC(n2c(=O)[nH]c3ccccc32)CC1)Nc1cccc(F)c1`, 87.9% (inactive). The result for `O=c1[nH]c2ccccc2n1C1CCN(CCNS(=O)(=O)c2ccccc2[N+](=O)[O-])CC1` reads 108% (inactive). Regarding `O=C(NCCN1CCC(C(=O)NCC2CC2)CC1)c1ccc2ccccc2c1`, the remaining activity is 108% (inactive).

As for `C[C@@H](CN1CCC(n2c(=O)[nH]c3cc(I)ccc32)CC1)NC(=O)C1CC1c1ccccc1` (stereo not given in full), the remaining activity is 99.2% (inactive).

For `O=C(NCCN1CCN(c2ccncc2)CC1)c1c2ccccc2cc2ccccc12`, the remaining activity is 127% (inactive). Regarding `O=C(NCCN1CCC(n2c(=O)[nH]c3ccccc32)CC1)c1ccc2cccc3c2c1CC3`, the remaining activity is 98% (inactive). As to `CC(C)[C@@H](CN1CCC(n2c(=O)[nH]c3ccccc32)CC1)NC(=O)c1cc2cc(F)ccc2[nH]1`, the remaining activity was 79.5% (inactive).

Turning to `COc1ccc(S(=O)(=O)NCCN2CCC(n3c(=O)[nH]c4ccccc43)CC2)cc1OC`, the remaining activity is 77.1% (inactive). The result for `Cc1cccc(C(=O)NCCN2CCC(n3c(=O)[nH]c4ccccc43)CC2)n1` reads 52.5% (inactive). Regarding `O=C(CCc1ccc(F)cc1)NCCN1CCC(n2c(=O)[nH]c3ccccc32)CC1`, the remaining activity was 93.5% (inactive). The result for `O=C(NCCN1CCC2(C=Cc3ccccc32)CC1)[C@H]1C[C@@H]1c1ccccc1` reads 130% (inactive); that for `C[C@@H](CN1CCC(n2c(=O)[nH]c3ccc(F)cc32)CC1)NC(=O)c1ccc(F)cc1`, 66.8% (inactive); that for `O=C(NCCN1CCC2(C=Cc3ccccc32)CC1)c1cnc2ccccc2c1`, 92.4% (inactive). For `O=C(NCCN1CCC(n2c(=O)[nH]c3ccccc32)CC1)c1cccc2cccnc12` the value was 74.2% (inactive); for `O=C(NCCN1CCC(n2c(=O)[nH]c3cc(I)ccc32)CC1)C1CC1c1ccccc1` (stereo not given), 57.2% (inactive); for `NC1(CN2CCC(c3nc4ccccc4[nH]3)CC2)CCCC1` (tested in a mixture with another compound), 105% (inactive).

Turning to `O=C(NCCN1CCN(c2ccncc2)CC1)c1ccc(F)cc1`, the remaining activity is 102% (inactive). The result for `CCS(=O)(=O)NCCN1CCC(n2c(=O)[nH]c3ccccc32)CC1` reads 100% (inactive); that for `O=C(c1ccc(Cl)cc1)N1CCC(n2c(=O)[nH]c3cc(Cl)ccc32)CC1`, 60.2% (inactive). Turning to `CS(=O)(=O)N1CC2(CCN(CCNC(=O)c3cnc4ccccc4c3)CC2)c2ccccc21`, the remaining activity is 83.7% (inactive).

Consider `O=C(NCCN1CCC(n2c(=O)[nH]c3ccccc32)CC1)c1cc2ccccc2c2c1ccc1ccccc12`, for which the remaining activity was 76.6% (inactive).

Consider `Cc1ccc(C(=O)N[C@@H](C)CN2CCC(n3c(=O)[nH]c4cc(Cl)ccc43)CC2)cc1`, for which the remaining activity was 86% (inactive). The result for `C[C@@H](CN1CCC(n2c(=O)[nH]c3ccccc32)CC1)NC(=O)c1ccc2ncccc2c1` reads 82.2% (inactive); that for `C[C@@H](CN1CCC(n2c(=O)[nH]c3cc(-c4ccccc4)ccc32)CC1)NC(=O)[C@H]1C[C@@H]1c1ccccc1`, 79.2% (inactive). For `COc1cccc(N2CCN(CCNC(=O)c3ccc4ccccc4c3)CC2)c1`, the remaining activity was 77.4% (inactive). Turning to `O=C(NCCN1CCC(n2c(=O)[nH]c3ccccc32)CC1)c1ncccn1`, the remaining activity is 90.1% (inactive). For `C[C@@H](CN1CCC(n2c(=O)[nH]c3ccc(F)cc32)CC1)NC(=O)c1ccc(Cl)cc1` the value was 68.3% (inactive); for `C[C@@H](CN1CCC2(CCc3ccccc32)CC1)NC(=O)c1cnc2ccccc2c1`, 108% (inactive); for `CS(=O)(=O)NCCN1CCC(n2c(=O)[nH]c3ccccc32)CC1`, 96.5% (inactive). The result for `O=C(NCCN1CCC(C(=O)NCc2ccc(Cl)cc2)CC1)c1ccc2ccccc2c1` reads 106% (inactive); that for `Cc1ccc(C(=O)NCCN2CCN(c3ncccn3)CC2)cc1`, 85.6% (inactive).
